Measurements taken from PubChem BioAssay AID1159580 (chemical genetic matrix, 2015).
The whole screen tested about 5,500 compounds, of which about 2,000 (36%) were called active. Another 18% or so got no clear call; they are omitted. Cut-off read from the data, not from the text of the source: active = normalized growth mostly below about 0.91 (no sharp cut-off); inconclusive = no clear call, values can overlap the other calls; inactive = mostly above about 0.92. Some of the results follow.

Test: chemical genetic growth profiling, strain panel (AID 1159580);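 note: tested at 20 µM; growth read once vehicle control cultures reached saturation at 30 °C; 1 = growth at the plate median or of vehicle wells; lower values mean less growth of the strain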
Settings: S. cerevisiae deletion strains, growth OD

Measured: normalized growth

O=C(O)c1ccccc1Nc1ccccc1
inactive: locus YAL013W, strain DEP1, hits give low values 1.01 | locus YAL021C, strain ccr4, hits give low values 0.953 | locus YAL026C, strain drs2, hits give low values 0.921 | locus YAL030W, strain snc1, hits give low values 0.94 | locus YAL040C, strain CLN3, hits give low values 1.01 | locus YBL061C, strain skt5, hits give low values 0.946 | locus YBR009C, strain hhf1, hits give low values 0.992 | locus YBR023C, strain chs3, hits give low values 0.951 | locus YBR171W, strain sec66, hits give low values 0.894 | locus YBR231C, strain swc5, hits give low values 0.966 | locus YBR279W, strain paf1, hits give low values 0.964 | locus YCL011C, strain gbp2, hits give low values 0.922 | locus YCL016C, strain dcc1, hits give low values 0.961 | locus YDL005C, strain med2, hits give low values 0.957 | locus YDL040C, strain nat1, hits give low values 0.944 | locus YDR069C, strain doa4, hits give low values 1.01 | locus YDR137W, strain rgp1, hits give low values 0.86 | locus YDR150W, strain NUM1, hits give low values 0.994 | locus YDR159W, strain sac3, hits give low values 0.957 | locus YDR195W, strain ref2 1.05 | locus YDR297W, strain sur2, hits give low values 0.929 | locus YDR334W, strain swr1, hits give low values 0.926 | locus YDR335W, strain msn5, hits give low values 0.941 | locus YDR363W, strain ESC2, hits give low values 1.01 | locus YDR392W, strain spt3, hits give low values 0.852 | locus YEL003W, strain gim4, hits give low values 0.924 | locus YER002W, strain NOP16, hits give low values 0.941 | locus YER015W, strain faa2, hits give low values 0.947 | locus YER016W, strain bim1, hits give low values 0.972 | locus YER155C, strain BEM2 (second series), hits give low values 0.909 | locus YFR010W, strain ubp6, hits give low values 0.989 | locus YGL167C, strain pmr1, hits give low values 0.92 | locus YGL173C, strain kem1, hits give low values 0.954 | locus YGL240W, strain doc1, hits give low values 0.985 | locus YGL253W, strain hxk2, hits give low values 0.926 | locus YGR078C, strain PAC10, hits give low values 0.964 | locus YHR013C, strain ard1, hits give low values 0.989 | locus YHR027C, strain rpn1, hits give low values 0.938 | locus YHR142W, strain chs7, hits give low values 0.908 | locus YJL095W, strain BCK1 (second series), hits give low values 0.938 | locus YJL164C, strain tpk1, hits give low values 0.957 | locus YJL166W, strain qcr8, hits give low values 0.97 | locus YJL187C, strain SWE1, hits give low values 0.971 | locus YKL160W, strain elf1, hits give low values 0.938 | locus YLL001W, strain dnm1, hits give low values 0.966 | locus YLL026W, hits give low values 0.934 | locus YLR027C, strain aat2, hits give low values 0.956 | locus YLR221C, strain rsa3, hits give low values 0.962 | locus YLR258W, strain gsy2, hits give low values 0.961 | locus YLR320W, strain mms22, hits give low values 0.99 | locus YLR342W, strain FKS1, hits give low values 0.923 | locus YLR357W, strain rsc2, hits give low values 1.03 | locus YLR370C, strain arc18, hits give low values 0.945 | locus YLR384C, strain iki3, hits give low values 0.934 | locus YML120C, strain ndi1, hits give low values 0.963 | locus YMR058W, strain fet3, hits give low values 0.935 | locus YMR125W, strain sto1, hits give low values 0.988 | locus YMR205C, strain PFK2, hits give low values 1 | locus YMR231W, strain pep5, hits give low values 0.933 | locus YNL071W, strain lat1, hits give low values 0.929 | locus YNL128W, strain TEP1, hits give low values 0.973 | locus YNL175C, strain NOP13, hits give low values 0.935 | locus YNL197C, strain WHI3, hits give low values 0.927 | locus YNL209W, strain ssb2, hits give low values 0.949 | locus YNL224C, strain SQS1, hits give low values 0.94 | locus YNL248C, strain rpa49, hits give low values 0.99 | locus YNR049C, strain mso1, hits give low values 0.922 | locus YOR001W, strain rrp6, hits give low values 0.951 | locus YOR070C, strain gyp1, hits give low values 0.945 | locus YOR080W, strain dia2, hits give low values 0.959 | locus YOR083W, strain WHI5 (second series), hits give low values 0.982 | locus YOR083W, strain WHI5, hits give low values 0.929 | locus YOR106W, strain vam3, hits give low values 0.956 | locus YOR265W, strain rbl2, hits give low values 0.941 | locus YOR270C, strain vph1, hits give low values 0.97 | locus YOR290C, strain snf2, hits give low values 0.934 | locus YPL051W, strain arl3, hits give low values 0.933 | locus YPL055C, strain LGE1, hits give low values 1.01 | locus YPL078C, strain atp4, hits give low values 0.914 | locus YPL106C, strain sse1, hits give low values 1.01
active: locus YCL061C, strain MRC1, hits give low values 0.892 | locus YCL069W, strain vba3, hits give low values 0.907 | locus YCR088W, strain abp1, hits give low values 0.907 | locus YDR001C, strain nth1, hits give low values 0.892 | locus YEL037C, strain rad23, hits give low values 0.913 | locus YEL061C, strain CIN8 (second series), hits give low values 0.899 | locus YER111C, strain swi4, hits give low values 0.908 | locus YGL227W, strain vid30, hits give low values 0.909 | locus YHR030C, strain SLT2, hits give low values 0.482 | locus YHR079C, strain IRE1, hits give low values 0.395 | locus YJL092W, strain hpr5, hits give low values 0.893 | locus YJL095W, strain BCK1, hits give low values 0.502 | locus YJL115W, strain asf1, hits give low values 0.901 | locus YJL129C, strain trk1, hits give low values 0.847 | locus YJL154C, strain vps35, hits give low values 0.894 | locus YJR066W, strain TOR1, hits give low values 0.392 | locus YKR026C, strain gcn3, hits give low values 0.903 | locus YKR091W, strain srl3, hits give low values 0.927 | locus YLL041C, strain sdh2, hits give low values 0.925 | locus YLR113W, strain HOG1, hits give low values 0.291 | locus YLR262C, strain YPT6 (second series), hits give low values 0.832 | locus YMR129W, hits give low values 0.889 | locus YNL183C, strain NPR1, hits give low values 0.367 | locus YNL322C, strain KRE1 (second series), hits give low values 0.871 | locus YOR231W, strain MKK1, hits give low values 0.413 | locus YPL240C, strain hsp82, hits give low values 0.924 | locus YPL256C, strain CLN2, hits give low values 0.36
